# Results from PubChem BioAssay (NCI).
# About 83,000 compounds went through this panel and 20% of them were active in at least one assay; those are over-represented in the sample as a whole.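 In brief: 96-well plates, 48 h treatment, single concentration, percent growth endpoint.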 Values without a mark were called inactive. Calls of active or inactive are those of the source. How the source made its calls: active means growth percent below 10; inactive means the rest.
# Legend:
# Assay in all cases: NCI-60 one-dose screen, 48 h (100 = growth as untreated, 0 = no growth, -100 = all killed)
# [1] = system: RPMI-8226 leukemia; conditions: 10 µM unless noted
# [2] = system: OVCAR-8 ovarian; conditions: 10 µM unless noted
# [3] = system: OVCAR-5 ovarian; conditions: 10 µM unless noted
# [4] = system: OVCAR-4 ovarian; conditions: 10 µM unless noted
# [5] = system: SK-OV-3 ovarian; conditions: 10 µM unless noted
# [6] = system: OVCAR-3 ovarian; conditions: 10 µM unless noted
# [7] = system: HS 578T breast; conditions: 10 µM
# [8] = system: NCI/ADR-RES ovarian; conditions: 10 µM unless noted
# [9] = system: T-47D breast; conditions: 10 µM unless noted
# [10] = system: BT-549 breast; conditions: 10 µM unless noted
# [11] = system: MDA-MB-435 melanoma; conditions: 10 µM unless noted
# [12] = system: SW-620 colon; conditions: 10 µM unless noted
# [13] = system: MCF7 breast; conditions: 10 µM unless noted
# [14] = system: HCT-116 colon; conditions: 10 µM unless noted
# [15] = system: HCC-2998 colon; conditions: 10 µM unless noted
# [16] = system: KM12 colon; conditions: 10 µM unless noted
# [17] = system: IGROV1 ovarian; conditions: 10 µM unless noted
Structure (SMILES),growth [1],growth [2],growth [3],growth [4],growth [5],growth [6],growth [7],growth [8],growth [9],growth [10],growth [11],growth [12],growth [13],growth [14],growth [15],growth [16],growth [17]
O=C(Cc1ccc(Nc2ccnc(C(F)(F)F)c2)cc1)N/N=C/c1ccccc1O,29.6%,25.6%,28.1%,18.4%,17.1%,40.8%,102%,23.8%,18.4%,50.2%,34.7%,38.3%,12.9%,16.1%,40.5%,30.7%,
O=C(C(=O)c1cccnc1)c1cccnc1,,82.6%,100%,101%,136%,87.7%,99%,97.5%,170%,,119%,103%,97.5%,99.8%,99.1%,108%,31%
CCN(CC)Cc1cc(Nc2ccnc3cc(Cl)ccc23)cc(-c2ccc(Cl)cc2)c1O,6% (active),9.58% (active),54.2%,,48.1%,-44.1% (active),-33.5% (active),19.9%,50.9%,25.4%,35.4%,12.3%,14.8%,43.4%,64.3%,34.5%,-6.07% (active)
Cc1ccc2nc(CN(CCN(Cc3nc4ccc(C)cc4[nH]3)Cc3nc4ccc(C)cc4[nH]3)Cc3nc4ccc(C)cc4[nH]3)[nH]c2c1,,-71.8% (active),-67.8% (active),-99.2% (active),-94.6% (active),-94.4% (active),-74.1% (active),-72.5% (active),-93% (active),-98.2% (active),-92.6% (active),-85.9% (active),-95% (active),-96.3% (active),-65% (active),-95.9% (active),-95.2% (active)
CCOC(=O)c1ccc(NCCC(=O)O)cc1,115%,104%,110%,,113%,138%,104%,113%,101%,110%,116%,110%,92.4%,111%,103%,110%,112%
CCCCCCCCCCCCCCCC1=NCC[N+]1(CCO)CCO,,37%,43.1%,61.4%,95.1%,86.6%,75.2%,71.1%,78.8%,79.6%,30.7%,57.6%,50.5%,12.1%,82.5%,,-16% (active)
CCCCN(CCCC)CCC(O)c1cc2ccc(C(F)(F)F)cc2c2cc(C(F)(F)F)ccc12 (stereo unspecified),-9.02% (active),48.6%,74.9%,,74.2%,30.2%,58%,59.8%,52.1%,91.3%,54.2%,40.4%,6.74% (active),30.5%,-34.8% (active),12.9%,
O=C(O)Cn1ccc2ccccc21,,92.6%,100%,97.8%,134%,104%,108%,103%,135%,,108%,99.1%,96.4%,96.9%,104%,109%,-6.06% (active)
N#Cc1c(N)n(C2OC(CO)C(O)C2O)c2ncnc(N)c12 (stereo unspecified),,-13.1% (active),-11.4% (active),0.621% (active),-0.358% (active),-62.1% (active),-19.2% (active),-7.81% (active),-46.2% (active),,-58.4% (active),-33.3% (active),-21.1% (active),4.76% (active),-35.2% (active),-3.95% (active),-63% (active)
COc1cccc(OCC(O)CN2CCN(c3ccccc3)CC2)c1 (stereo unspecified),,103%,105%,97.4%,106%,112%,117%,100%,100%,,121%,112%,108%,112%,106%,112%,107%
O=C(Nc1ccc(Oc2ccc(NC(=O)Nc3ccccc3Cl)cc2)cc1)Nc1ccccc1Cl,,,101%,29.7%,76.5%,-38.3% (active),34.5%,70.3%,45.3%,,48.8%,,44.1%,29.2%,80.4%,40.8%,-62.3% (active)
Cc1nc([C@H]2CC[C@H]3[C@@H]4CCC5=CC(=O)CC[C@]5(C)[C@H]4CC[C@]23C)cs1,,47.9%,91.4%,27.4%,85.3%,95.9%,104%,43.7%,42%,,,73.3%,55.2%,28.3%,61.1%,65.9%,109%
CCCCCCCCCC1=NC(C)(C)CN1C(C)(C)CO,81%,,88.3%,117%,124%,86.1%,100%,95.7%,153%,105%,110%,93.8%,95.3%,69.3%,84.1%,97.6%,72.1%
Nc1cc2nc3ccccc3oc-2cc1=O,,58.4%,81.6%,69.6%,92.4%,10.1%,-38.3% (active),60.6%,69.9%,-47.1% (active),-88% (active),11.6%,9.47% (active),45.1%,79.4%,32.4%,
O=[N+]([O-])c1cc(F)c2cccnc2c1O,,88.8%,105%,102%,97.4%,111%,105%,92.9%,99.5%,,102%,87.4%,94.7%,95.8%,96.2%,111%,3.74% (active)
Nc1c(C(=O)Nc2cccc(Cl)c2)sc2ncc(Br)cc12,71.3%,,84.1%,9.2% (active),61%,54.5%,,,62.6%,68.2%,,61.3%,84.2%,23%,99.7%,63.8%,70%
CC(=O)OC1Oc2ccccc2-c2oc3nc(=N)n(C)c-3cc21 (stereo unspecified),,98.6%,107%,104%,104%,,143%,96%,93.6%,128%,122%,104%,98.6%,100%,102%,209%,102%
CC(=O)OC1Oc2cc(C)c(C)cc2-c2oc(=O)c(-c3cc4ccccc4oc3=O)cc21 (stereo unspecified),,101%,97.6%,97.2%,89.4%,,423%,94.7%,91.9%,129%,,133%,108%,81.1%,96.2%,103%,73.8%
C=CCn1c(SCC(=O)Nc2ccc(C(=O)/C=C/c3ccc(Cl)cc3)cc2)nnc1-c1ccc(Cl)cc1,17.2%,,104%,94.8%,92%,89.1%,84.8%,80.5%,76%,82.5%,96.7%,97.9%,43.2%,-17.8% (active),90.4%,94.2%,79.5%
CN(CCO)c1ccc(N2Cc3ccccc3OC3=C2C(=O)c2c(O)ccc(O)c2C3=O)cn1,-16.2% (active),,-59.8% (active),-97.5% (active),-3.73% (active),-99.7% (active),28.4%,-2.37% (active),-42.7% (active),-73.2% (active),-84% (active),-51.7% (active),-34.9% (active),-85.6% (active),-84.2% (active),-78% (active),-72.7% (active)
